Experimental data from PubChem BioAssay (NCATS).
Results filed as inconclusive are left out. A number with no mark means an inactive call. Calls of active or inactive are those of the source. The call rests on the fitted dose curve; in most records, active means well fitted cell-killing curve with a large enough effect; inconclusive means small, poorly fitted or top-dose-only effect, or effect the other way; inactive means flat fitted curve, though single readings scatter.

tested on: Tov112D; test: Primary qHTS to identify gynecologic anti-cancer compounds using libraries of approved drugs and bioactive compounds (AID 1345084); details: Gynecologic cancer cell panel viability, ATPlite luminescence, 48 h; series mostly up to 57.5 µM; activity change, negative = cytotoxicity: at the top concentration; further: nearly all actives have a fitted effect of over 55% in size
Outline: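 Luminescence from the ATPlite ATP-monitoring reagent indicates viable cell number; lower signal means cytotoxicity. Cells received compound 16 h after seeding and were exposed for 48 h across five concentrations.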
On the % scale 0 is the no-effect control and ±100 the full control effect; potency means the concentration at half of the fitted maximal effect.

Which “activity change, negative = cytotoxicity” value does the source give for `CC1C/C=C/C(O)C(O)CC/C=C/c2cc(O)cc(O)c2C(=O)O1` (stereo unspecified) here?
Its value is -0.187% [at 38.5 µM].

How did the “activity change, negative = cytotoxicity” value turn out when `C[C@H](NC(=O)Cc1cc(F)cc(F)c1)C(=O)N[C@@H]1N=C(c2ccccc2)c2ccccc2N(C)C1=O` was run?
The value was 11.2%.

Which “activity change, negative = cytotoxicity” value does the source give for `CCN1C[C@]2(COC)[C@H](O)C[C@H](OC)[C@]34[C@@H]5C[C@]6(O)[C@H](OC(=O)c7ccccc7)[C@@H]5[C@@](O)([C@H]([C@H](OC)[C@H]23)[C@@H]14)[C@@H](O)[C@@H]6OC` here?
The value was 5.25% [at 38.5 µM].

For `CCCN1CCO[C@H]2c3cc(O)ccc3OC[C@@H]21`, which “activity change, negative = cytotoxicity” value is on record?
Its value is 13.6%.

`COC(=O)C1(C)CCC(=O)C2(C)c3c(O)cc(C(C)C)cc3C(O)C(OC(C)=O)C12` (stereo unspecified) was tested. Which “activity change, negative = cytotoxicity” value did it give?
The value was 6.58% [at 25.3 µM].

Which “activity change, negative = cytotoxicity” value does the source give for `O=C(N1CCOCC1)N1CCN(c2ccc(Cl)cc2)CC1` here?
The value was -1.21%.

Which “activity change, negative = cytotoxicity” value does the source give for `C/C=C(\C)C(=O)OC1CC2C(C)(C)OC(=O)CC(OC(C)=O)C2(C)C2CC(OC(=O)C(C)C)C3(C)C(c4ccoc4)CC4OC43C12C` (stereo unspecified) here?
Its value is 2.93% [at 25.3 µM].

`Clc1ccc(N2C[C@H]3CC[C@@H](C2)N3)nn1` was tested. Which “activity change, negative = cytotoxicity” value did it give?
Its value is 11.1%.

Which “activity change, negative = cytotoxicity” value does the source give for `OCCCCC#Cc1cncc(OC[C@@H]2CCN2)c1` here?
Its value is -4.27%.

`Cc1cc(C(=O)CN2CCCC2)c(C)n1-c1ccc(F)cc1` was tested. Which Potency did it give?
The Potency was “inactive”.

With `CC(=O)O[C@H]1C[C@@H](OC(C)=O)C(C)(C)C2C[C@@H](O)[C@]3(C)C(CC[C@@]4(C)[C@H](C5=CC(=O)OC5O)C[C@H]5O[C@]543)[C@]21C` (stereo partly specified) as the compound, how does the “activity change, negative = cytotoxicity” value read?
Its value is -0.997% [at 25.3 µM].

With `CN1CCC[C@@H]1Cc1c[nH]c2ccc(Nc3ncccc3[N+](=O)[O-])cc12` as the compound, how does the “activity change, negative = cytotoxicity” value read?
The value was 6.56%.

Which “activity change, negative = cytotoxicity” value does the source give for `Clc1ccc(OCC2=NCCN2)cc1Cl` here?
The value was 4.16%.

How did the “activity change, negative = cytotoxicity” value turn out when `COc1cc(C)[nH]c(=O)c1CNC(=O)c1c(C)n([C@H](C)C2CCOCC2)c2ccccc12` was run?
Its value is 5.51%.

For `CN1[C@@H]2CC[C@H]1CC(OC(=O)C1C=Nc3ccccc31)C2` (stereo partly specified), which “activity change, negative = cytotoxicity” value is on record?
Its value is 1.37%.

How did the “activity change, negative = cytotoxicity” value turn out when `CCC(C)(C#N)O[C@@H]1O[C@H](CO)[C@@H](O)[C@H](O)[C@H]1O` (stereo partly specified) was run?
The value was 6.09%.

With `CC(C)=C1CC[C@]23CO[C@H](C2)[C@@](O)(C(=O)O)CCC13` (stereo partly specified) as the compound, how does the “activity change, negative = cytotoxicity” value read?
Its value is -1.18%.

Which “activity change, negative = cytotoxicity” value does the source give for `COc1c(C(C)C)cc2c(c1O)[C@@]1(C(=O)O)CCCC(C)(C)C1CC2` (stereo partly specified) here?
The value was -10.1% [at 38.5 µM].

How did the “activity change, negative = cytotoxicity” value turn out when `CC1=C2C[C@H]3[C@@H](CC=C4C[C@@H](O)CC[C@@]43C)[C@@H]2CC[C@]12O[C@@H]1C[C@H](C)CN[C@H]1[C@H]2C` was run?
Its value is 2.06%.

`CN[C@H]1[C@H](O)[C@H](O[C@@H]2[C@@H](O)[C@H](O[C@H]3O[C@H]([C@H](C)O)[C@@H](O)[C@H](O)[C@H]3N)[C@@H](N)C[C@H]2N)OC[C@@]1(C)O` was tested. Which “activity change, negative = cytotoxicity” value did it give?
The value was 16.8%.

Which “activity change, negative = cytotoxicity” value does the source give for `O=C(O)c1ccnc2cc(C(OCCN3CCCCC3)c3ccccc3Cl)[nH]c12` (stereo unspecified) here?
The value was 20.9%.

With `CCCCCCn1c(=O)c(C(=O)Nc2ccc(C(=O)OCCC)cc2)c(O)c2ccccc21` as the compound, how does the activity change, negative = cytotoxicity read?
The activity change, negative = cytotoxicity was 27% [at 11.6 µM].

`COC(=O)C1(C)CCC(O)C2(C)c3cc(O)c(C(C)C)cc3C(O)C(OC(C)=O)C12` (stereo unspecified) was tested. Which “activity change, negative = cytotoxicity” value did it give?
Its value is 7.91% [at 25.3 µM].

For `CC[C@H]1CN2CC[C@H]1C[C@@H]2[C@@H](O)c1ccnc2ccc(OC)cc12`, which “activity change, negative = cytotoxicity” value is on record?
Its value is 0.435% [at 38.5 µM].

With `CC(C)(C)c1cc(C(C)(C)C)c2c(c1)C(O)(C(F)(F)F)C(=O)O2` (stereo unspecified) as the compound, how does the “activity change, negative = cytotoxicity” value read?
The value was -2.08%.

How did the Potency turn out when `COC1CC(OC2CCC3(C)C(CCC4C3CCC3(C)C(C5=CC(=O)OC5)C(OC(C)=O)CC43O)C2)OC(C)C1OC1OC(CO)C(O)C(O)C1O` (stereo unspecified) was run?
Its Potency is 891 nM (active).

`COCC1OC(=O)c2coc3c2C1(C)C1=C(C3=O)C2CCC(=O)C2(C)CC1O` (stereo unspecified) was tested. Which “activity change, negative = cytotoxicity” value did it give?
Its value is 0.536% [at 38.5 µM].

With `COC(=O)[C@@]12C(=O)C(C)C(=O)[C@]1(C)C(C)=C[C@H]1[C@]3(C=O)CC[C@H](OC(C)=O)C(C)(C)[C@H]3CC[C@@]12C` (stereo partly specified) as the compound, how does the “activity change, negative = cytotoxicity” value read?
Its value is -0.537% [at 25.3 µM].

For `CCN1C[C@]2(COC(=O)c3ccccc3N3C(=O)C[C@H](C)C3=O)CC[C@H](OC)[C@@]34[C@@H]5C[C@H]6[C@H](OC)[C@@H]5[C@](O)(C[C@@H]6OC)[C@](O)([C@@H](OC)[C@H]23)[C@@H]14`, which “activity change, negative = cytotoxicity” value is on record?
The value was 8.97%.

How did the Potency turn out when `COC1CC(O[C@H]2CC[C@]3(C=O)C4CC[C@]5(C)[C@@H](C6=CC(=O)OC6)CC[C@]5(O)[C@@H]4CC[C@]3(O)C2)OC(C)C1O[C@@H]1O[C@H](CO)[C@@H](O)[C@H](O)[C@H]1O` (stereo partly specified) was run?
The Potency was 100 nM (active).

How did the “activity change, negative = cytotoxicity” value turn out when `CN(C)CCc1c[nH]c2ccc(CN3CCN(C)S3(=O)=O)cc12` was run?
The value was 6.06%.

Which “activity change, negative = cytotoxicity” value does the source give for `CCC1NC(=O)C2C(Cl)C(Cl)CN2C(=O)C(C(C)O)NC(=O)CC(c2ccccc2)NC(=O)C(CO)NC1=O` (stereo unspecified) here?
The value was 2.27% [at 25.3 µM].

Which “activity change, negative = cytotoxicity” value does the source give for `CC(C)(O)[C@H]1O[C@H]2CC[C@@]3(C)[C@@](O)(CC[C@H]4Cc5c([nH]c6ccccc56)[C@@]43C)C2=CC1=O` here?
Its value is -7.61% [at 25.3 µM].

With `CCN1CC2(COC)C3[C@@H](OC)C4C1C3(C1C[C@]3(O)[C@H](OC(=O)c5ccccc5)C1[C@]4(OC(C)=O)[C@@H](O)[C@@H]3OC)[C@H](OC)C[C@H]2O` (stereo partly specified) as the compound, how does the “activity change, negative = cytotoxicity” value read?
Its value is 10.4%.

`CC(C)[C@@H](CN1CC[C@@](C)(c2cccc(O)c2)[C@@H](C)C1)NC(=O)[C@H]1Cc2ccc(O)cc2CN1` was tested. Which “activity change, negative = cytotoxicity” value did it give?
The value was 10.4%.

For `Cn1ncnc1COc1nn2c(-c3c(F)cccc3F)nnc2cc1C1CCC1`, which “activity change, negative = cytotoxicity” value is on record?
The value was 4.82%.
